# Bioassay records deposited in PubChem BioAssay by several laboratories.
# PrPC TRFRET: cell surface PrPC inhibition, primary TR-FRET screen; P04156; TR-FRET read-out; inhibition, % at 13.8 µM; 370,000 tested, 0.43% active; AID 720596; in the data active = inhibition above about 24%
# PrP 5UTR inh: inhibition of PrP 5' UTR reporter expression. cell-based PrP 5' UTR mRNA reporter, plate reader. inhibition, % (concentration not given with the values). 340,000 tested, 0.35% active. AID 488862; in the data active = inhibition above about 52%
# FadD28 FP inh: blocks FadD28 binding to the bisubstrate probe. fluorescence polarization. inhibition, % at 12.5 µM. 360,000 tested, 0.22% active. AID 588549; in the data active = inhibition above about 8.5%, passing the limit was not always enough; inconclusive = no clear call, values can overlap the other calls
# SSB-PriA inh: K. pneumoniae PriA-SSBct interaction inhibition; AlphaScreen SSBct-PriA binding, biotinylated peptide; inhibition, % at 33 µM; 430,000 tested, 0.6% active; AID 1272365; in the data active = inhibition mostly above about 37%, no sharp cut-off; inactive = mostly below about 20%
# Vc quorum ag: quorum light induction in luxS cqsA deficient V. cholerae; 350,000 tested, 0.16% active; AID 588436; V. cholerae BH1578 lux reporter, luminescence, 6 h; activation, % at 18.7 µM; in the data active = activation mostly above about 9.7%, no sharp cut-off; inconclusive = no clear call, values can overlap the other calls; inactive = mostly below about 3.7%
# PrP 5UTR single: prion 5' UTR mRNA inhibition, cherry-pick retest. shares compounds with PrP 5UTR inh. inhibition, % at 2.5 µM. 1,100 tested, 48% active. cell-based prion protein 5' UTR reporter, plate reader; in the data active = inhibition above about 54%; inconclusive = no clear call, values can overlap the other calls
# Numbers stand for hits; 0 = inactive; ? = inconclusive; - = no result shown. A selection: hits, their analogues and other compounds. The true share with any hit is near 1.4%.
SMILES,PrPC TRFRET,PrP 5UTR inh,FadD28 FP inh,SSB-PriA inh,Vc quorum ag,PrP 5UTR single
Cc1ccc(-c2nnc(-c3ccccc3)c(-c3ccccc3)n2)cc1,0,0,0,0,0,-
CCCn1c(C)cc(C(=O)CN2C(=O)c3ccccc3S2(=O)=O)c1C,0,-,0,-,0,-
COC(=O)c1ccc(CCc2cc(O)ccc2O)cc1,-,0,0,0,0,-
Cc1ccc(C2=CC(=O)C=CC2=O)cc1C,-,-,-,0,-,-
O=C(c1ccco1)N1CCN(S(=O)(=O)/C=C/c2ccccc2)CC1,0,56,0,0,0,0
CC(=O)CCC(=O)NCCc1ccccc1F,0,85,0,0,-,0
O=C(NC1CCCCC1)c1csnn1,0,84.5,0,0,0,0
Brc1ccc(-c2ccc(C=NNc3nncc(-c4ccccc4)n3)o2)cc1,-,-,-,0,-,-
CCOC(=O)N1CCC(Nc2c(-c3ccc(C)c(C)c3)c(=O)c2=O)CC1,0,73.2,0,0,0,0
O=C(CSc1ncn[nH]1)Nc1ncc(C(F)(F)F)cc1Cl,0,75,0,0,0,0
Cc1ccc(C(=O)Nc2c(C)nc3sccn3c2=O)cc1C,-,-,-,0,-,-
Cc1nn(CCC(=O)O)c2nc(-c3cccnc3)cc(C(F)(F)F)c12,0,0,0,0,0,-
O=C(CN1CCC(c2nnc(-c3ccsc3)o2)CC1)Nc1cccnc1,-,-,-,0,-,-
C=CCn1c(SCc2c(C)noc2C)nc2ccccc2c1=O,0,67,0,0,0,82
O=C(NCCO)c1cccc(-c2cc(Nc3ccc(OC(F)(F)F)cc3)ncn2)c1,0,-,-,-,-,-
CCC(C)(C)c1ccc(Oc2ccc(N)cc2)cc1,0,87,0,0,0,88
CCOC(=O)C1(CCc2ccccc2)CCN(C(=O)CCn2cncn2)CC1,0,81,0,0,0,0
Cc1cccc(NC(=S)N/N=C/C(C)c2ccccc2)c1C (stereo unspecified),0,59,0,-,0,0
C=CC[n+]1c(-c2ccc(C)cc2)csc1Nc1ccc(NC(C)=O)cc1,0,71,0,0,0,59
Cc1c(N(C)CS(=O)(=O)O)c(=O)n(-c2ccccc2)n1C,0,58,0,0,0,0
CCOc1cc(C(=O)N2CCN(c3ccc(N4CCOCC4)nn3)CC2)cc(OCC)c1OCC,-,-,-,0,-,-
COc1cc(NC(=O)c2cccs2)c(C(=O)OCC(=O)c2cc(C)n(-c3ccccc3)c2C)cc1OC,0,70.9,0,0,0,73.2
O=C(NCCc1ccccc1F)c1ccc2c(c1)OCCO2,0,89,0,0,0,93
N#CCCn1cc(C=NO)c(-c2ccc(-c3ccccc3)cc2)n1,-,-,-,0,-,-
Cc1cc(C=C2C(=O)c3ccccc3C2=O)c(C)n1-c1ccccc1,0,75,0,0,0,62
SMILES,PrPC TRFRET,PrP 5UTR inh,FadD28 FP inh,SSB-PriA inh,Vc quorum ag,PrP 5UTR single
O=S(=O)(NCCNc1ccc(Nc2ccccn2)nn1)c1ccc(C(F)(F)F)cc1,-,-,-,0,-,-
Cc1cc(SCC(=O)Nc2cccc(C(F)(F)F)c2)n2ncc(-c3ccccc3)c2n1,-,-,-,0,-,-
O=C(COc1cccc(C(F)(F)F)c1)NNC(=O)c1ccc(=O)[nH]c1,0,65,0,0,0,0
COC(=O)c1ccccc1-c1ccc(/C=N/NC(=O)c2cc3ccccc3o2)o1,0,0,0,-,0,-
NC(=O)c1c(Br)n(C2OC(CO)C(O)C2O)c2ncnc(N)c12 (stereo unspecified),0,0,0,0,0,-
Cc1ccccc1NC(=O)CN1C(=O)S/C(=C\c2ccc(-c3cc(C(=O)O)ccc3C)o2)C1=O,0,0,0,0,0,-
COc1ccc(NC(=O)C=C2NN=C(c3sccc3C)O2)cc1OC,-,-,-,0,-,-
COc1ccc(-c2ccc(=O)n(CCCC(=O)Nc3cccc(Cl)c3C)n2)cc1OC,-,-,-,0,-,-
COc1ccc(S(=O)(=O)C(CNC(=O)CN2C(=O)c3ccccc3C2=O)c2ccco2)cc1 (stereo unspecified),-,-,-,0,-,-
Cc1cc(-c2ccccc2)nc2oc(C(=O)NN)c(N)c12,0,72,0,0,0,0
Cc1ccc(-n2nc(-c3ccccc3)cc2Nc2ccccc2N)cc1,0,0,0,0,0,-
O=C(CSc1ccc2ccccc2n1)N1CCOCC1,-,-,-,0,-,-
CC1=C([N+](=O)[O-])C(c2cccc(Br)c2)C2=C(N1)c1ccccc1C2=O (stereo unspecified),0,54,0,0,-,71
Cc1ccc(N2CCCS2(=O)=O)cc1NC(=O)C(=O)NCC1CCN(C(=O)NC(C)(C)C)CC1,-,-,-,0,-,-
CCN(CC)C1CCCCC1NS(=O)(=O)c1ccc(Cl)cc1 (stereo unspecified),0,80,0,0,0,0
CCOc1ccc2nc(NC(=O)c3ccccn3)sc2c1,0,63,0,0,0,0
N#CC1=C(N)Oc2c(ccc3ccccc23)C1c1ccsc1 (stereo unspecified),0,77,0,0,0,88
